Where “and” joins values, the source holds several entries; their conditions need not be identical. Equal entries are not always repeated. Values without a mark were called inactive. Calls of active or inactive are those of the source.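 How the source made its calls: active means thallium flux through the channel raised or lowered by more than 3 SD from vehicle-only wells, actives on both sides; inactive means the rest.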

For one assay, the target named is Calcium-activated potassium channel subunit alpha-1 (Homo sapiens) + Leucine-rich repeat-containing protein 26 (Homo sapiens) (UniProt Q12791+Q2I0M4). Kind of assay: modulators of BK channel variants, profiling panel, selectivity assay, cell-based, U2OS BacMam, thallium flux, beta subunits (AID 1259406).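 Further: initial slope of Thallos dye fluorescence rise after thallium is added; log ratio against the mean of 0.3% DMSO vehicle wells on the same plate.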 The conditions noted are these: F380Y/Slo1WT/gamma1, at 30 µM.
Sequence of Calcium-activated potassium channel subunit alpha-1 (Homo sapiens) + Leucine-rich repeat-containing protein 26 (Homo sapiens) (Q2I0M4 whole entry, looked up, one chain of several): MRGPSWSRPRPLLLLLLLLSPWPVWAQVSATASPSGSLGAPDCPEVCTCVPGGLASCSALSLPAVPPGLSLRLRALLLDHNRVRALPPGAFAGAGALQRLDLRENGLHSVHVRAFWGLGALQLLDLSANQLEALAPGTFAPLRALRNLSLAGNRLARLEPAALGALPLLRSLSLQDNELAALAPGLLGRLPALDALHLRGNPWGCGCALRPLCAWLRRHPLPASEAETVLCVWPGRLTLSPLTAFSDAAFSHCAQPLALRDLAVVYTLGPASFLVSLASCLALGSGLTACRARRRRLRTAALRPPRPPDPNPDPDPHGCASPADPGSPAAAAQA
In the case of `CC12CC3CC(C)(C1)CC(N)(C3)C2`, the log fold change Tl+ flux was -0.0203.

Regarding `CC(=O)OCC(CCn1cnc2cnc(N)nc21)COC(C)=O`, the log fold change Tl+ flux is 0.0418.

Take `S=c1nc[nH]c2nc[nH]c12`: the log fold change Tl+ flux is -0.0406.

As to `Oc1c(Cl)cc(Cl)c2cccnc12`, the log fold change Tl+ flux was 0.231 (active).

`CC1=NS(=O)(=O)c2cc(Cl)ccc2N1`: the log fold change Tl+ flux is -0.0135.

Consider `OC(Cn1cncn1)(Cn1cncn1)c1ccc(F)cc1F`, for which the log fold change Tl+ flux is -0.0185.

On to `NCCc1ccc(O)c(O)c1`, for which the log fold change Tl+ flux is -0.0022.

In the case of `CN=C(NC#N)NCCSCc1nc[nH]c1C`, the log fold change Tl+ flux is 0.0464.

Regarding `COc1c(N2CCNC(C)C2)c(F)cc2c(=O)c(C(=O)O)cn(C3CC3)c12` (stereo not drawn), the log fold change Tl+ flux is 0.0449.

Regarding `CC1COc2c(N3CCN(C)CC3)c(F)cc3c(=O)c(C(=O)O)cn1c23` (stereo not drawn), the log fold change Tl+ flux is 0.00974.

As for `O=C(C1CCCCC1)N1CC(=O)N2CCc3ccccc3C2C1` (stereo not drawn), the log fold change Tl+ flux was -0.00263.

On to `CCc1cc(C(N)=S)ccn1`, for which the log fold change Tl+ flux is 0.00124.

For the molecule `CC1=C(/C=C/C(C)=C/C=C/C(C)=C/C(=O)O)C(C)(C)CCC1`, the log fold change Tl+ flux is 0.0114.

Turning to `CCCCNc1cc(C(=O)O)cc(S(N)(=O)=O)c1Oc1ccccc1`, the log fold change Tl+ flux is -0.0253.

In the case of `O=c1[nH]cnc2[nH]ncc12`, the log fold change Tl+ flux is 0.0214.

Turning to `O=C1c2c(O)ccc(O)c2C(=O)c2c(NCCNCCO)ccc(NCCNCCO)c21`, the log fold change Tl+ flux is -0.0507.

As to `O=C(O)c1cc(=O)c2c(OCC(O)COc3cccc4oc(C(=O)O)cc(=O)c34)cccc2o1`, the log fold change Tl+ flux was -0.0248.

For `CC(C)C(=O)Nc1ccc([N+](=O)[O-])c(C(F)(F)F)c1`, the log fold change Tl+ flux is -0.0492.

Consider `CC(COc1ccccc1)N(CCCl)Cc1ccccc1` (stereo not drawn), for which the log fold change Tl+ flux was -0.0217.

For the molecule `CCCc1nc2c(C)cc(-c3nc4ccccc4n3C)cc2n1Cc1ccc(-c2ccccc2C(=O)O)cc1`, the log fold change Tl+ flux is 0.054.

On to `CC(=O)CC(c1ccccc1)c1c(O)c2ccccc2oc1=O` (stereo not drawn), for which the log fold change Tl+ flux was -0.00524.

For `NS(=O)(=O)c1cc2c(cc1Cl)NCNS2(=O)=O`, the log fold change Tl+ flux is -0.0022.

As to `CS(=O)(=O)OCCCCOS(C)(=O)=O`, the log fold change Tl+ flux is -0.0136.

Regarding `CCOC(=O)C1=C(C)NC(C)=C(C(=O)OC)C1c1cccc([N+](=O)[O-])c1` (stereo not drawn), the log fold change Tl+ flux is 0.00177.

As to `COc1ccccc1OCCNCC(O)COc1cccc2[nH]c3ccccc3c12` (stereo not drawn), the log fold change Tl+ flux was 0.204 (active).

With `O=C(O)CCCc1ccccc1`, the log fold change Tl+ flux is 0.00509.

`NNCCc1ccccc1`: the log fold change Tl+ flux is -0.00263.

Regarding `CC1Cc2ccccc2N1NC(=O)c1ccc(Cl)c(S(N)(=O)=O)c1` (stereo not drawn), the log fold change Tl+ flux is -0.0185.

Take `CC(C)Cc1ccc(C(C)C(=O)O)cc1` (stereo not drawn): the log fold change Tl+ flux was -0.0267.

As for `N[C@@H]1CONC1=O`, the log fold change Tl+ flux was -0.0244 and 0.0135.

Take `CCN(Cc1ccncc1)C(=O)C(CO)c1ccccc1` (stereo not drawn): the log fold change Tl+ flux is 0.00211.

Take `CCCc1cc(=O)[nH]c(=S)[nH]1`: the log fold change Tl+ flux was 0.00637.

For the molecule `O=C(O)c1cccnc1`, the log fold change Tl+ flux was -4.3e-05.

Take `CC(C[N+](C)(C)C)OC(N)=O` (stereo not drawn): the log fold change Tl+ flux is 0.00848.

Consider `COc1ccc(Cl)cc1C(=O)NCCc1ccc(S(=O)(=O)NC(=O)NC2CCCCC2)cc1`, for which the log fold change Tl+ flux was 0.0583.

In the case of `N[C@@H](Cc1cc(I)c(Oc2cc(I)c(O)c(I)c2)c(I)c1)C(=O)O`, the log fold change Tl+ flux is 0.0246.

In the case of `CC1(C)O[C@@H]2[C@@H](CO[C@@]3(COS(N)(=O)=O)OC(C)(C)O[C@@H]23)O1`, the log fold change Tl+ flux was 0.0353.

As for `COCCOC(=O)C1=C(C)NC(C)=C(C(=O)OC(C)C)C1c1cccc([N+](=O)[O-])c1` (stereo not drawn), the log fold change Tl+ flux is 0.0377.

Take `NNC(=O)c1ccncc1`: the log fold change Tl+ flux was 0.0222.

In the next assay the test system is R275C. Described as above. The note with it: at 30 µM.
On to `CC12CC3CC(C)(C1)CC(N)(C3)C2`, for which the log fold change Tl+ flux was 0.00266.

Take `CC(=O)OCC(CCn1cnc2cnc(N)nc21)COC(C)=O`: the log fold change Tl+ flux is -0.0357.

In the case of `S=c1nc[nH]c2nc[nH]c12`, the log fold change Tl+ flux was -0.0342.

Consider `Oc1c(Cl)cc(Cl)c2cccnc12`, for which the log fold change Tl+ flux is 0.0996 (active).

Turning to `CC1=NS(=O)(=O)c2cc(Cl)ccc2N1`, the log fold change Tl+ flux was -0.00922.

`OC(Cn1cncn1)(Cn1cncn1)c1ccc(F)cc1F`: the log fold change Tl+ flux was 0.0468.

As to `NCCc1ccc(O)c(O)c1`, the log fold change Tl+ flux was 0.00996.

For `CN=C(NC#N)NCCSCc1nc[nH]c1C`, the log fold change Tl+ flux is 0.00692.

Take `COc1c(N2CCNC(C)C2)c(F)cc2c(=O)c(C(=O)O)cn(C3CC3)c12` (stereo not drawn): the log fold change Tl+ flux was -0.0278.

For the molecule `CC1COc2c(N3CCN(C)CC3)c(F)cc3c(=O)c(C(=O)O)cn1c23` (stereo not drawn), the log fold change Tl+ flux was 0.0249.

As to `O=C(C1CCCCC1)N1CC(=O)N2CCc3ccccc3C2C1` (stereo not drawn), the log fold change Tl+ flux is -0.0164.

`CCc1cc(C(N)=S)ccn1`: the log fold change Tl+ flux was 0.0202.

Consider `CC1=C(/C=C/C(C)=C/C=C/C(C)=C/C(=O)O)C(C)(C)CCC1`, for which the log fold change Tl+ flux is 0.0107.

For `CCCCNc1cc(C(=O)O)cc(S(N)(=O)=O)c1Oc1ccccc1`, the log fold change Tl+ flux was -0.00799.

As for `O=c1[nH]cnc2[nH]ncc12`, the log fold change Tl+ flux is 0.00104.

For the molecule `O=C1c2c(O)ccc(O)c2C(=O)c2c(NCCNCCO)ccc(NCCNCCO)c21`, the log fold change Tl+ flux is -0.0256.

For the molecule `O=C(O)c1cc(=O)c2c(OCC(O)COc3cccc4oc(C(=O)O)cc(=O)c34)cccc2o1`, the log fold change Tl+ flux was -0.0035.

`CC(C)C(=O)Nc1ccc([N+](=O)[O-])c(C(F)(F)F)c1`: the log fold change Tl+ flux is -0.0976 (active).

For the molecule `CC(COc1ccccc1)N(CCCl)Cc1ccccc1` (stereo not drawn), the log fold change Tl+ flux was -0.0819.

Take `CCCc1nc2c(C)cc(-c3nc4ccccc4n3C)cc2n1Cc1ccc(-c2ccccc2C(=O)O)cc1`: the log fold change Tl+ flux is -0.0814.

Consider `CC(=O)CC(c1ccccc1)c1c(O)c2ccccc2oc1=O` (stereo not drawn), for which the log fold change Tl+ flux is 0.00879.

With `NS(=O)(=O)c1cc2c(cc1Cl)NCNS2(=O)=O`, the log fold change Tl+ flux is -0.00411.

In the case of `CS(=O)(=O)OCCCCOS(C)(=O)=O`, the log fold change Tl+ flux was 0.0198.

With `CCOC(=O)C1=C(C)NC(C)=C(C(=O)OC)C1c1cccc([N+](=O)[O-])c1` (stereo not drawn), the log fold change Tl+ flux was 0.0204.

Turning to `COc1ccccc1OCCNCC(O)COc1cccc2[nH]c3ccccc3c12` (stereo not drawn), the log fold change Tl+ flux was -0.174 (active).

Turning to `O=C(O)CCCc1ccccc1`, the log fold change Tl+ flux was -0.048.

As to `NNCCc1ccccc1`, the log fold change Tl+ flux is -0.025.

As for `CC1Cc2ccccc2N1NC(=O)c1ccc(Cl)c(S(N)(=O)=O)c1` (stereo not drawn), the log fold change Tl+ flux is 0.0209.

As for `CC(C)Cc1ccc(C(C)C(=O)O)cc1` (stereo not drawn), the log fold change Tl+ flux was 0.00709.

Turning to `N[C@@H]1CONC1=O`, the log fold change Tl+ flux was -0.00755 and 0.0374.

On to `CCN(Cc1ccncc1)C(=O)C(CO)c1ccccc1` (stereo not drawn), for which the log fold change Tl+ flux is -0.035.

Consider `CCCc1cc(=O)[nH]c(=S)[nH]1`, for which the log fold change Tl+ flux is -0.0214.

With `O=C(O)c1cccnc1`, the log fold change Tl+ flux was 0.0183.

As for `CC(C[N+](C)(C)C)OC(N)=O` (stereo not drawn), the log fold change Tl+ flux was 0.0156.

As to `COc1ccc(Cl)cc1C(=O)NCCc1ccc(S(=O)(=O)NC(=O)NC2CCCCC2)cc1`, the log fold change Tl+ flux was 0.027.

Turning to `N[C@@H](Cc1cc(I)c(Oc2cc(I)c(O)c(I)c2)c(I)c1)C(=O)O`, the log fold change Tl+ flux was 0.00175.

On to `CC1(C)O[C@@H]2[C@@H](CO[C@@]3(COS(N)(=O)=O)OC(C)(C)O[C@@H]23)O1`, for which the log fold change Tl+ flux is -0.04.

With `COCCOC(=O)C1=C(C)NC(C)=C(C(=O)OC(C)C)C1c1cccc([N+](=O)[O-])c1` (stereo not drawn), the log fold change Tl+ flux is -0.000869.

As to `NNC(=O)c1ccncc1`, the log fold change Tl+ flux was 0.00765.
